# Several values for one entry are separate records, joined by “and”; a condition that tells them apart may be missing. Equal values may be shown once. Read-outs that look alike come from different tables or passages of the source.
# Assays:
# EPHA4 = conditions: n = 1
# EPHA5 = conditions: concentration: 1 μM, replicates: in singlicate; n = 1
# EPHA6 = conditions: n = 1
# EPHA7 = conditions: n = 1
# EPHA8 = conditions: n = 1
# EPHB1 = conditions: n = 1
# EPHB2 = conditions: concentration: 1 μM, replicates: in singlicate; n = 1
# EPHB3 = conditions: n = 1
# EPHB4 = conditions: n = 1
# EPHB6 = conditions: n = 1
# ERBB2 = conditions: n = 1
# ERBB3 = conditions: concentration: 1 μM, replicates: in singlicate; n = 1
# ERBB4 = conditions: n = 1
# ERK1 = tested on: T1, ERK1; conditions: concentration: 1 μM, replicates: in singlicate; n = 1
# T1 construct: gene MAPK3
# ERK2 = tested on: T2, ERK2; conditions: concentration: 1 μM, replicates: in singlicate; n = 1
# T2 construct: gene MAPK1
# ERK3 = tested on: T3, ERK3; conditions: n = 1
# T3 construct: gene MAPK6
# ERK4 = tested on: T4, ERK4; conditions: n = 1
# T4 construct: gene MAPK4
# ERK5 = tested on: T5, ERK5; conditions: concentration: 1 μM, replicates: in singlicate; n = 1
# T5 construct: gene MAPK7
# ERK8 = tested on: T6, ERK8; conditions: concentration: 1 μM, replicates: in singlicate; n = 1
# T6 construct: gene MAPK15
# ERN1 = conditions: n = 1
# [1] = concentration: 1 μM, replicates: in singlicate
# [2] = concentration: 1 μM,replicates: in singlicate, 1 µM
# 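Also: KINOMEscan kinase panel screen.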
smiles,measurement,setting,value
Cc1cc(N2Cc3ccccc3C2)nc(Nc2ccc(S(=O)(=O)N3CCOCC3)cc2)n1.Cl [GSK1669917],%Inh,EPHA4; [1],0%
same,%Inh,EPHA5,0%
same,%Inh,EPHA6; [1],0%
same,%Inh,EPHA7; [1],0%
same,%Inh,EPHA8; [1],7%
same,%Inh,EPHB1; [1],0%
same,%Inh,EPHB2,0%
same,%Inh,EPHB3; [1],0%
same,%Inh,EPHB4; [1],6%
same,%Inh,EPHB6; [1],10%
same,%Inh,ERBB2; [1],0%
same,%Inh,ERBB3,0%
same,%Inh,ERBB4; [1],26%
same,%Inh,ERK1,0%
same,%Inh,ERK2,0%
same,%Inh,ERK3; [1],0%
same,%Inh,ERK4; [1],19%
same,%Inh,ERK5,0%
same,%Inh,ERK8,0%
same,%Inh,ERN1; [1],0%
O=C(Nc1n[nH]c2nc(-c3nccs3)c(Br)cc12)C1CC1 [SB-742251],%Inh,EPHA4; [1],24%
same,%Inh,EPHA5,1%
same,%Inh,EPHA6; [1],32%
same,%Inh,EPHA7; [1],18%
same,%Inh,EPHA8; [1],35%
same,%Inh,EPHB1; [1],0%
same,%Inh,EPHB2,15%
same,%Inh,EPHB3; [1],29%
same,%Inh,EPHB4; [1],17%
same,%Inh,EPHB6; [1],59%
same,%Inh,ERBB2; [1],2%
same,%Inh,ERBB3,19%
same,%Inh,ERBB4; [1],0%
same,%Inh,ERK1,0%
same,%Inh,ERK2,11%
same,%Inh,ERK3; [1],14%
same,%Inh,ERK4; [1],16%
same,%Inh,ERK5,0%
same,%Inh,ERK8,84%
same,%Inh,ERN1; [1],0%
CN1C(=O)C(Nc2ccc(Cl)c(C(=O)O)c2)=C(c2ccc(Cl)cc2)C1=O [SB-404290],%Inh,EPHA4; [1],1%
same,%Inh,EPHA5,0%
same,%Inh,EPHA6; [1],2%
same,%Inh,EPHA7; [1],2%
same,%Inh,EPHA8; [1],19%
same,%Inh,EPHB1; [1],9%
same,%Inh,EPHB2,0%
same,%Inh,EPHB3; [1],7%
same,%Inh,EPHB4; [1],0%
same,%Inh,EPHB6; [1],28%
same,%Inh,ERBB2; [1],0%
same,%Inh,ERBB3,0%
same,%Inh,ERBB4; [1],8%
same,%Inh,ERK1,0%
same,%Inh,ERK2,0%
same,%Inh,ERK3; [1],0%
same,%Inh,ERK4; [1],0%
same,%Inh,ERK5,1%
same,%Inh,ERK8,0%
same,%Inh,ERN1; [1],0%
Cn1ccc2ncnc(Oc3ccc(Nc4nc5ccccc5[nH]4)cc3)c21,%Inh,EPHA4; [1],12%
same,%Inh,EPHA5,0%
same,%Inh,EPHA6; [1],4%
same,%Inh,EPHA7; [1],0%
same,%Inh,EPHA8; [1],0%
same,%Inh,EPHB1; [1],0%
same,%Inh,EPHB2,0%
same,%Inh,EPHB3; [1],0%
same,%Inh,EPHB4; [1],1%
same,%Inh,EPHB6; [1],0%
same,%Inh,ERBB2; [1],3%
same,%Inh,ERBB3,0%
same,%Inh,ERBB4; [1],0%
same,%Inh,ERK1,0%
same,%Inh,ERK2,2%
same,%Inh,ERK3; [1],0%
same,%Inh,ERK4; [1],0%
same,%Inh,ERK5,0%
same,%Inh,ERK8,0%
same,%Inh,ERN1; [1],0%
NC(=O)c1nnc2ccccc2c1N,%Inh,EPHA4; [1],1%
same,%Inh,EPHA5,10%
same,%Inh,EPHA6; [1],0%
same,%Inh,EPHA7; [1],0%
same,%Inh,EPHA8; [1],0%
same,%Inh,EPHB1; [1],0%
same,%Inh,EPHB2,13%
same,%Inh,EPHB3; [1],0%
same,%Inh,EPHB4; [1],19%
same,%Inh,EPHB6; [1],9%
same,%Inh,ERBB2; [1],22%
same,%Inh,ERBB3,45%
same,%Inh,ERBB4; [1],4%
same,%Inh,ERK1,0%
same,%Inh,ERK2,18%
same,%Inh,ERK3; [1],0%
same,%Inh,ERK4; [1],2%
same,%Inh,ERK5,5%
same,%Inh,ERK8,0%
same,%Inh,ERN1; [1],22%
Cc1ccccc1-n1cnc2c(N)ncnc21 [SKF-97510],%Inh,EPHA4; [1],4%
same,%Inh,EPHA5,0%
same,%Inh,EPHA6; [1],0%
same,%Inh,EPHA7; [1],0%
same,%Inh,EPHA8; [1],0%
same,%Inh,EPHB1; [1],1%
same,%Inh,EPHB2,0%
same,%Inh,EPHB3; [1],0%
same,%Inh,EPHB4; [1],0%
same,%Inh,EPHB6; [1],7%
same,%Inh,ERBB2; [1],0%
same,%Inh,ERBB3,0%
same,%Inh,ERBB4; [1],0%
same,%Inh,ERK1,0%
same,%Inh,ERK2,0%
same,%Inh,ERK3; [1],2%
same,%Inh,ERK4; [1],0%
same,%Inh,ERK5,0%
same,%Inh,ERK8,0%
same,%Inh,ERN1; [1],0%
COC(=O)c1c(-c2ccccc2)c2cc(C(=O)O)ccc2c(=O)n1Cc1ccccc1,%Inh,EPHA4; [1],0%
same,%Inh,EPHA5,0%
same,%Inh,EPHA6; [1],0%
same,%Inh,EPHA7; [1],0%
same,%Inh,EPHA8; [1],0%
same,%Inh,EPHB1; [1],6%
same,%Inh,EPHB2,12%
same,%Inh,EPHB3; [1],0%
same,%Inh,EPHB4; [1],0%
same,%Inh,EPHB6; [1],0%
same,%Inh,ERBB2; [1],0%
same,%Inh,ERBB3,0%
same,%Inh,ERBB4; [1],2%
same,%Inh,ERK1,0%
same,%Inh,ERK2,16%
same,%Inh,ERK3; [1],0%
same,%Inh,ERK4; [1],0%
same,%Inh,ERK5,0%
same,%Inh,ERK8,0%
same,%Inh,ERN1; [1],0%
Cc1ccc(NC(=O)Nc2cc(C(C)(C)C)nn2-c2ccccc2)cc1 [GSK1014915],%Inh,EPHA4; [1],24%
same,%Inh,EPHA5,0%
same,%Inh,EPHA6; [1],28%
same,%Inh,EPHA7; [1],9%
same,%Inh,EPHA8; [1],25%
same,%Inh,EPHB1; [1],14%
same,%Inh,EPHB2,0%
same,%Inh,EPHB3; [1],20%
same,%Inh,EPHB4; [1],12%
same,%Inh,EPHB6; [1],19%
same,%Inh,ERBB2; [1],36%
same,%Inh,ERBB3,10%
same,%Inh,ERBB4; [1],0%
same,%Inh,ERK1,0%
same,%Inh,ERK2,0%
same,%Inh,ERK3; [1],7%
same,%Inh,ERK4; [1],26%
same,%Inh,ERK5,0%
same,%Inh,ERK8,52%
same,%Inh,ERN1; [1],0%
O=C(Nc1n[nH]c2cc(-c3cccc(F)c3F)ccc12)C1CC1 [SB-733894],%Inh,EPHA4; [1],1%
same,%Inh,EPHA5,0%
same,%Inh,EPHA6; [1],0%
same,%Inh,EPHA7; [1],0%
same,%Inh,EPHA8; [1],0%
same,%Inh,EPHB1; [1],0%
same,%Inh,EPHB2,20%
same,%Inh,EPHB3; [1],10%
same,%Inh,EPHB4; [1],62%
same,%Inh,EPHB6; [1],31%
same,%Inh,ERBB2; [1],0%
same,%Inh,ERBB3,0%
same,%Inh,ERBB4; [1],27%
same,%Inh,ERK1,0%
same,%Inh,ERK2,0%
same,%Inh,ERK3; [1],0%
same,%Inh,ERK4; [1],0%
same,%Inh,ERK5,11%
same,%Inh,ERK8,28%
same,%Inh,ERN1; [1],5%
CSc1nn2c(=O)cc(N3CCOCC3)nc2n1Cc1cccc(C(F)(F)F)c1C [GSK2363608],%Inh,EPHA4; [2],2% and 23%
same,%Inh,EPHA5,0%
same,%Inh,EPHA6; [2],0% and 12%
same,%Inh,EPHA7; [2],8% and 6%
same,%Inh,EPHA8; [2],0% and 18%
same,%Inh,EPHB1; [2],0% and 9%
same,%Inh,EPHB2,0%
same,%Inh,EPHB3; [2],3% and 28%
same,%Inh,EPHB4; [2],13% and 17%
same,%Inh,EPHB6; [2],29% and 12%
same,%Inh,ERBB2; [2],0% and 10%
same,%Inh,ERBB3,0%
same,%Inh,ERBB4; [2],28% and 37%
same,%Inh,ERK1,0%
same,%Inh,ERK2,0%
same,%Inh,ERK3; [2],7% and 0%
same,%Inh,ERK4; [2],54% and 22%
same,%Inh,ERK5,0%
same,%Inh,ERK8,0%
same,%Inh,ERN1; [2],3% and 1%
COc1ccccc1-c1ccc2c(NC(=O)C3CC3)n[nH]c2n1 [SB-711239],%Inh,EPHA4; [1],13%
same,%Inh,EPHA5,0%
same,%Inh,EPHA6; [1],9%
same,%Inh,EPHA7; [1],4%
same,%Inh,EPHA8; [1],9%
same,%Inh,EPHB1; [1],0%
same,%Inh,EPHB2,11%
same,%Inh,EPHB3; [1],15%
same,%Inh,EPHB4; [1],14%
same,%Inh,EPHB6; [1],6%
same,%Inh,ERBB2; [1],0%
same,%Inh,ERBB3,22%
same,%Inh,ERBB4; [1],23%
same,%Inh,ERK1,3%
same,%Inh,ERK2,3%
same,%Inh,ERK3; [1],0%
same,%Inh,ERK4; [1],0%
same,%Inh,ERK5,0%
same,%Inh,ERK8,0%
same,%Inh,ERN1; [1],0%

# From paper PMC5540273 (PLoS ONE, 2017)
